Out of some 16,000 compounds screened, about 5,100 (32%) were called active. About 25% were inconclusive and are not listed. Calls follow the shape of the dose curve; as a rule, active = well fitted curve in the direction sought with a large enough effect; inconclusive = small, poorly fitted or top-dose-only effect, or effect the other way; inactive = no such curve, though single readings can be large or run the other way. This is one part of the list.
% is scaled to controls: 0 for no effect and ±100 for the full control effect.

Sequence of Cytochrome P450 3A4 (Homo sapiens) (P08684 whole entry, looked up): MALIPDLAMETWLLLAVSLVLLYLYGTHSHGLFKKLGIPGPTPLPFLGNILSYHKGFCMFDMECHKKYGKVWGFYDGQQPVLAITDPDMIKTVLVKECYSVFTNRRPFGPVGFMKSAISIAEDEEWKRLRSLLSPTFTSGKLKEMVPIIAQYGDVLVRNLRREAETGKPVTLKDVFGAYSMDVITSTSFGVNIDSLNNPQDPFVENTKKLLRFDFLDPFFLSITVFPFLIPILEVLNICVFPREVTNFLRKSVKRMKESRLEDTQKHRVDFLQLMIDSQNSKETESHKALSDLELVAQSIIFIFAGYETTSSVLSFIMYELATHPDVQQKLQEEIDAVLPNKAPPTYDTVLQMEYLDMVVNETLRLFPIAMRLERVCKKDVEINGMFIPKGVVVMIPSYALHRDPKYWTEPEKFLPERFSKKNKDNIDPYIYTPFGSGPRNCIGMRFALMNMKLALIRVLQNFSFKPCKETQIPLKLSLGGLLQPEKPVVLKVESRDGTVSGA

The test concerns the target Cytochrome P450 3A4 (Homo sapiens) (UniProt P08684). As to the kind of experiment: Cytochrome panel assay with activity outcomes. As to conditions: recombinant CYP, pro-luciferin dealkylation, luminescence, p450-cyp3a4; series mostly up to 57.1 µM; activity, negative = inhibition: at the top concentration.
With `CCOC(=O)c1ccc(N/C(=N\S(=O)(=O)c2ccccc2C)c2ccccc2)cc1`, the AC50 (usually the midpoint of the concentration-response curve, whichever way the signal moves) is 2 µM (active). In the case of `Cc1cc(C)nc(NN2C(=O)/C(=C/c3ccccc3)SC2=S)n1`, the “activity, negative = inhibition” value was -9.13% (inactive). Take `COC(=O)[C@@]1(Cc2ccccc2)[C@H]2c3cc(C(=O)N4CCCC4)n(Cc4ccsc4Br)c3C[C@H]2CN1C(=O)c1ccccc1`: the AC50 is 3.98 µM (active). As to `CC(=O)Nc1cccc(C(=O)OC(C(=O)c2ccc(C)c(C)c2)c2ccccc2)c1` (centres undefined), the “activity, negative = inhibition” value was 8% [at 2.29 µM] (inactive). As for `Cc1c(Nc2ncccc2C(=O)O)cccc1C(F)(F)F`, the activity, negative = inhibition was -24.2% [at 25.6 µM] (inactive). With `COc1cccc(-c2nc(NCCN3CCOCC3)c3ccccc3n2)c1`, the concentration at half-maximal activity (AC50) was 12.6 µM (active).

As for `CCCCCn1c(=O)c(C(=O)c2ccccc2)nc2ccccc21`, the activity, negative = inhibition is -5.99% [at 2.29 µM] (inactive). On to `O=C(Oc1ccccc1[N+](=O)[O-])c1cccnc1`, for which the “activity, negative = inhibition” value is -15.4% (inactive). Take `O=C(NCc1ccccc1)C(c1ccncc1)N(C(=O)c1csnn1)C1CC1` (centres undefined): the AC50 is 2.82 µM (active).

In the case of `CC[N+](CC)(CC)CCOc1ccc(/C=C\c2ccccc2)cc1`, the “activity, negative = inhibition” value was -9.87% (inactive). As for `CC(C)Oc1ccc(N2CC(C(=O)OCC(=O)NCc3ccccc3)CC2=O)cc1` (centres undefined), the activity, negative = inhibition is 1.29% [at 2.29 µM] (inactive). Take `N#Cc1cccc(-c2cncnc2NCc2cccs2)c1`: the AC50 was 1.26 µM (active). Take `COc1ccc(CNc2ccnc(-c3ccc(N(C)C)cc3)n2)c(OC)c1`: the AC50 is 12.6 µM (active).

As for `CC(C)c1ccc(CNc2cc(N3CCCC3)ccc2[N+](=O)[O-])cc1`, the activity, negative = inhibition was -8.24% [at 2.29 µM] (inactive). Regarding `COc1cc(C2C(C#N)=C(N)N(Nc3ccccc3)C3=C2C(=O)CC(C)(C)C3)ccc1OCc1ccccc1` (centres undefined), the AC50 is 2.82 µM (active). On to `C[C@](N)(COP(=O)(O)O)C(=O)O`, for which the “activity, negative = inhibition” value is -21.4% (inactive). For the compound `CCOC(=O)C1=C(c2ccccc2)OC(N)=C(C#N)C1c1ccc(Cl)s1` (centres undefined), the “activity, negative = inhibition” value was -3.22% (inactive).

For the compound `COc1n[nH]c2nncnc12`, the “activity, negative = inhibition” value was 3.1% (inactive). As to `COC(=O)[C@@]1(Cc2ccccc2)[C@H]2c3cc(C(=O)N4CCCC4)n(Cc4cccc5ccccc45)c3C[C@H]2CN1C(=O)c1ccccc1`, the AC50 was 1.58 µM (active). The same measure, in the same setting: the value for `CCn1c(-c2ccc(N(C)C)cc2)nc2ccccc21` was 10 µM (active); that for `CCC(=O)c1ccc(OCc2ccc(C(=O)OC)cc2)c(OC)c1` was 4.47 µM (active).

In the case of `CN(Cc1ccco1)c1ncnc2ccc(-c3ccoc3)cc12`, the half-maximal activity concentration (AC50) is 25.1 µM (active). On the same count and under the same terms, the result for `CS(=O)(=O)Nc1cccc(-c2cncnc2NCc2ccccc2)c1` reads 0.631 µM (active). On to `CN(Cc1ccco1)c1nc(-c2ccc3c(c2)OCO3)nc2ccccc12`, for which the AC50 is 1.58 µM (active). For the compound `O=C(Nc1ccc2ccccc2c1)[C@@H]1C[C@H]1[C@@H](NP(=O)(c1ccccc1)c1ccccc1)c1ccccc1`, the “activity, negative = inhibition” value was -44.6% (inactive).

Consider `CO[C@@H]1COC(=O)[C@H](CCSC)NC(=O)C/C=C\[C@@H](C)COC(=O)[C@@H]2CCCN2C(=O)C/C=C\[C@H]1C`, for which the activity, negative = inhibition was -23.1% [at 11.4 µM] (inactive). With `C/C(=N/Nc1ccc2ccccc2n1)c1ccccc1O`, the AC50 is 3.16 µM (active). Take `COCCN=C1Sc2nc3c(C)cccc3cc2CN1Cc1ccco1`: the AC50 is 14.1 µM (active).

`CCOC(=O)N1CCN(C(=O)C(C)SCc2ccccc2)CC1` (centres undefined): the “activity, negative = inhibition” value was -12.5% (inactive). Turning to `CCN(CC)C(=O)c1cc2cc([N+](=O)[O-])ccc2s1`, the activity, negative = inhibition is 20.4% [at 11.4 µM] (inactive). As to `Cc1ccccc1C(=O)N/N=C/c1ccncc1`, the AC50 was 7.08 µM (active). On the same count and under the same terms, the value for `CC(C)CN1CC[C@@]2(CCCN(C(=O)c3cc(C(F)(F)F)cc(C(F)(F)F)c3)C2)C1` was 12.6 µM (active). The same measure, in the same setting: the value for `Cc1c(NC(=O)CCCOc2ccccc2)cccc1[N+](=O)[O-]` was 14.1 µM (active). Regarding `CCCCCN1CC(O)=C(c2nc(-c3ccc(Cl)cc3)cs2)C1=N`, the “activity, negative = inhibition” value was 2.16% (inactive). Regarding `Nc1nc(SCc2ccccc2[N+](=O)[O-])c2[nH]cnc2n1`, the AC50 is 3.16 µM (active). Turning to `Cn1c(=O)n2n(c1=O)[C@H]1[C@H](O)[C@H]3O[C@@H]3/C(=N/OCc3ccccc3)[C@@H]1CC2`, the activity, negative = inhibition was -26.2% [at 11.4 µM] (inactive). Take `O=C(CC1CCCC1)Nc1ccc2c(c1)CCC2`: the concentration at half-maximal activity (AC50) was 14.1 µM (active).

For `CS(=O)(=O)Nc1cccc(-c2nccc(Nc3ccc(F)cc3)n2)c1`, the AC50 was 10 µM (active). Take `C[C@@H](C(=O)Nc1ccc2ccccc2c1)[C@H]1C[C@]1(C)[C@H](NC(=O)c1cnccn1)c1ccccc1`: the AC50 is 0.631 µM (active). In the case of `Fc1ccc(N2CCN(c3ccc4c(C(F)(F)F)cc(C(F)(F)F)nc4n3)CC2)cc1`, the AC50 was 10 µM (active). `N#CCCn1c(=O)c(-c2ccc(F)cc2)nc2cnc(OCc3ccccc3)nc21`: the AC50 was 15.8 µM (active).

As to `Cc1[nH]c2ccccc2c1/C=C/c1cc[n+](C)cc1`, the “activity, negative = inhibition” value is -9.6% (inactive). Regarding `c1ccc2c(-n3ccnc3)nc(-c3ccoc3)nc2c1`, the AC50 is 0.2 µM (active). Turning to `Cc1ccc(S(=O)(=O)N(CC(=O)N/N=C/c2ccc(F)cc2)c2cccc3cccnc23)cc1`, the AC50 is 1.26 µM (active). As for `COc1ccc(-c2cc3ccccc3n2CC(O)CNCCO)cc1` (centres undefined), the AC50 is 15.8 µM (active).

On to `Cc1cc(C)c(O)c(Cc2cccc(Cc3cc(C)cc(C)c3O)c2O)c1`, for which the activity, negative = inhibition was 6.11% [at 11.4 µM] (inactive).

Consider `Cc1nn(C(=O)c2ccco2)c(C)c1Sc1ccc(Br)cc1`, for which the “activity, negative = inhibition” value is -4.98% (inactive). In the case of `CC(C)C(NS(=O)(=O)c1cccs1)C(=O)NCCN1CCN(c2ccccc2)CC1` (centres undefined), the AC50 was 5.01 µM (active). Turning to `N[C@@H](CS(=O)O)C(=O)O`, the “activity, negative = inhibition” value was -3.74% (inactive). Same read-out and setting: the result for `Cn1c(=O)c(-c2cccc(Cl)c2)nc2cncnc21` reads -21.6% (inactive); that for `CN(C)S(=O)(=O)c1ccc(C(=O)Nc2ccc(CN3CCCC3)cc2)cc1`, 24.6% (inactive); that for `Cc1cc(C)n(-c2nc(NC(C)(C)C)nc(NC(C)(C)C)n2)n1`, -7.85% (inactive). As to `CCN1C(=O)[C@H]2[C@H]3[C@H](O)[C@H](O)C/C(=N/OCC(C)C)[C@@H]3CC[C@@H]2C1=O`, the “activity, negative = inhibition” value is -6.7% [at 11.4 µM] (inactive). Still for that read-out and setting: the result for `COC(=O)c1ccccc1Oc1c(F)c(F)nc(N2CCOCC2)c1F` reads -22.2% (inactive). Consider `COc1ccccc1CNc1ncnc2ccc(-c3ccccc3CN(C)C)cc12`, for which the AC50 was 12.6 µM (active). On to `O=C(OCc1ccccc1)/C(=C/c1ccc(Cl)cc1)NC(=O)c1ccccc1Cl`, for which the AC50 was 0.178 µM (active). On to `CN(C)c1ccc(-c2nc(-n3ccnc3)c3ccccc3n2)cc1`, for which the AC50 was 0.631 µM (active). For `CC1(C)CO[C@H](CC(=O)O)CN1`, the “activity, negative = inhibition” value is -11.5% (inactive). Regarding `O=[n+]1c2c(n([O-])c3cc(F)c(F)cc31)CCCC2`, the “activity, negative = inhibition” value was 4.83% (inactive). Still for that read-out and setting: the value for `COc1ccc(C(=O)Nc2cccc3c2C(=O)NC3=O)cc1S(=O)(=O)N1CCOCC1` was 1.45% [at 2.29 µM] (inactive); that for `CCOC(=O)C1CCN(C(=O)C2CCN(c3nc4ccc(OC)cc4s3)CC2)CC1` was 18.5% (inactive). For the compound `COC(=O)c1c(C)oc2ccc(N(C(=O)c3ccncc3)S(=O)(=O)c3ccccc3)cc12`, the AC50 is 7.08 µM (active).

Take `N#Cc1cccc(NC(=O)N2CCCC3(CCN(C(=O)c4cccc(F)c4)CC3)C2)c1`: the AC50 was 15.8 µM (active). As for `COc1cccc(-c2ccc3ncnc(NC4CC4)c3c2)c1`, the AC50 is 2 µM (active).

On to `Cc1ccc(Sc2ccc(NC(=O)c3ccc(S(C)(=O)=O)cc3Cl)cc2)cc1`, for which the “activity, negative = inhibition” value was -22.9% (inactive). Turning to `CC(=O)N1c2c(cc(Br)cc2S(=O)(=O)NCC2COc3ccccc3O2)CC1C` (centres undefined), the AC50 is 7.94 µM (active).

Regarding `C=CCC(C(=O)OC)(C(=O)OC)c1ccc([N+](=O)[O-])cn1`, the “activity, negative = inhibition” value was -25.4% (inactive). For the compound `COc1cccc(-c2nccc(NCc3cnc(C)cn3)n2)c1`, the AC50 is 6.31 µM (active).

On to `CNC(=O)c1c(I)c(C(=O)NCC(=O)Nc2c(I)c(C(=O)O)c(I)c(C(=O)NCCO)c2I)c(I)c(N(C)C(C)=O)c1I`, for which the AC50 entry was “inactive”. With `Cc1nc(NC(=O)c2ccccc2)sc1-c1csc(Nc2ccc(F)cc2)n1`, the AC50 is 10 µM (active). Turning to `CCC1CCc2c(c3ccccc3[nH]c2=O)O1` (centres undefined), the activity, negative = inhibition is -20.1% [at 2.29 µM] (inactive). For `c1cncc(CNCc2cccnc2)c1`, the activity, negative = inhibition is -27.6% [at 11.4 µM] (inactive). `O=C(C[C@@H]1C=Cc2ccccc2N1C(=O)c1ccccc1)c1ccccc1`: the AC50 was 3.98 µM (active).

With `COC(=O)[C@@H]1C[C@H]1[C@@H](NC(=O)c1cccnc1)c1ccccc1`, the AC50 was 10 µM (active).

As for `CN(C)c1ccc(-c2noc(C3CCN(S(=O)(=O)c4cccc(C(=O)O)c4)CC3)n2)cc1`, the “activity, negative = inhibition” value is -21.2% (inactive).

Take `Cc1cccc(C)c1NC(=O)CCN1C(=O)C2C3CCC(C3)C2C1=O` (centres undefined): the activity, negative = inhibition is 0.821% [at 2.29 µM] (inactive).

Turning to `CC1CCCN(CC(O)COCC2COc3ccccc3O2)C1` (centres undefined), the “activity, negative = inhibition” value was -2.38% (inactive). With `COCC1C2CC[C@H]3C(OCc4ccc(F)cc4C(F)(F)F)OC[C@]4(C)[C@H]3C2=C(CN4C(=O)OC(C)(C)C)[C@H](C)C1COC` (some centres undefined), the AC50 was 15.8 µM (active). Take `COC(=O)[C@@]1(Cc2ccc(OC)cc2)[C@H]2c3cc(C(=O)N4CCCC4)n(CCn4cc([N+](=O)[O-])nc4C)c3C[C@H]2CN1C(=O)c1ccccc1`: the AC50 was 3.98 µM (active).

Take `Cc1[nH]c2ccccc2c1CCNC(=O)c1ccc2c(c1[N+](=O)[O-])C(=O)c1ccccc1C2=O`: the AC50 was 8.91 µM (active). As for `CCCCCCCCCCCCCCCCCC(=O)NC[C@@H](COP(=O)([O-])OCC[N+](C)(C)C)OCC`, the AC50 is 31.6 µM (active). Take `COc1ccc(-c2nc3cnc(N4CCOCC4)nc3n(Cc3cccs3)c2=O)cc1`: the “activity, negative = inhibition” value was 9.4% (inactive). `CCc1ccc(C2=Nn3c(nnc3-c3cccs3)SC2)cc1`: the AC50 was 25.1 µM (active).

With `O=C(OC(C(=O)NC1CCCC1)c1ccncc1)C1=Cc2ccccc2OC1` (centres undefined), the AC50 was 3.98 µM (active).

On to `CCOC(=O)N1CCN(C(=O)c2cnc3n(c2=O)CCS3)CC1`, for which the “activity, negative = inhibition” value is -1.95% (inactive).

`Clc1ccccc1-c1nc(NC2CCNCC2)c2ccccc2n1`: the “activity, negative = inhibition” value is -3.64% (inactive). In the case of `CC(=O)NS(=O)(=O)c1ccc(NC(=S)NC(=O)c2ccco2)cc1`, the “activity, negative = inhibition” value was -2.27% (inactive). On to `COc1cc(/C=C2/C(=N)N3C=CSC3=NC2=O)ccc1OCCCOc1c(C)cccc1C`, for which the AC50 is 20 µM (active).

Consider `CCCC12CN3CC(CCC)(CN(C1)C3C(O)C(O)C(O)CO)C2=O` (centres undefined), for which the activity, negative = inhibition was 0.643% [at 11.4 µM] (inactive).

These data come from PubChem BioAssay AID1851 (National Center for Advancing Translational Sciences (NCATS), 2009).
